The source of these data is PubChem BioAssay.

The assay deals with Dickkopf-related protein 1 (Homo sapiens) (UniProt O94907). Briefly: DKK1 binders on small-molecule microarrays, primary screen, biochemical, small-molecule microarray, 635 nm fluorescence scan (AID 1106).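 Further: score merges emission near 667 nm with signal to noise over three replicate slides.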 As to conditions: DKK1 binding, higher = more signal.
Sequence of Dickkopf-related protein 1 (Homo sapiens) (O94907 whole entry, looked up): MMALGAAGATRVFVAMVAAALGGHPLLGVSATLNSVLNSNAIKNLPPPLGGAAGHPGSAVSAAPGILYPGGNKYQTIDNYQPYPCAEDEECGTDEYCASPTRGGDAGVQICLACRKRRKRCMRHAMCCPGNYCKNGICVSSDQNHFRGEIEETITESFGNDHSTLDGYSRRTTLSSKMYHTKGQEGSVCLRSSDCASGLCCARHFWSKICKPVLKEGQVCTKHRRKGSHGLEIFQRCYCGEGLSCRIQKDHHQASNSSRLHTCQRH
Take `COCCOC(=O)N1C(=O)[C@@]2(c3cc(C#CCC(C(=O)OC)C(=O)OC)ccc31)[C@H](c1ccc(OCCO)cc1)N1[C@H](c3ccccc3)[C@H](c3ccccc3)OC(=O)[C@H]1[C@@H]2C(=O)N1CCN(c2ncccn2)CC1`: the composite z-score worked out at 0.637.

On to `O=C1O[C@@H](c2ccccc2)[C@@H](c2ccccc2)N2[C@@H](c3ccccc3OCCO)[C@]3(C(=O)Nc4ccc(C#CCCO)cc43)[C@@H](C(=O)N3CCN(c4ncccn4)CC3)[C@H]12`, for which the composite z-score is 0.464. With `COc1cc(CO)cc(I)c1O[C@H]1C=C(C(=O)NCCO)C[C@@H](N(CC2CCCCC2)C(=O)c2ccc(C(F)(F)F)cc2)[C@@H]1O` the figure was 0.521. Take `Cc1c(NC(=O)/C(C#N)=C/C=C/c2ccccc2[N+](=O)[O-])c(=O)n(-c2ccccc2)n1C`: the composite z-score amounted to 0.446.

In turn, `CCC[C@@H]1C[C@@]1(CCC)[C@@H](NP(=O)(c1ccccc1)c1ccccc1)c1ccc(Cl)cc1` registered a composite z-score of 0.102. The compound `C=CCN1C(=O)[C@]2(CC=C)N=C(c3ccc(OCCCO)cc3)O[C@@H]2c2ccccc21` had a composite z-score of 0.95.

Compound `O=C1c2ccccc2[C@](Cc2ccccc2I)(C(=O)NCCN2CCOCC2)[C@H](c2ccc(CO)cc2)N1Cc1ccccc1` displayed a composite z-score of 0.352. With `COC(=O)[C@@]1(Cc2ccc(F)cc2)[C@H]2c3cc(C(=O)N4CCCC4)n(CCc4c[nH]c5ccc(OC)cc45)c3C[C@H]2CN1C(=O)c1ccccc1`, the composite z-score was 0.0605. For `O=C1c2ccccc2[C@](Cc2ccccc2I)(C(=O)NCc2ccccc2)[C@H](c2ccc(CO)cc2)N1C1CCCCC1` the value was 0.837; for `COCC(=C=CC[C@H](O)c1cccc(OCCO)c1)C[C@H](O)c1ccccn1`, 0.354; for `CN1C2C=C(CCCO)C(C3C(=O)N(C(N)=O)C(=O)C32)C1c1cccs1` (centres undefined), 1.45. For `CN(C)CCCNC(=O)[C@@H]1c2ccccc2C(=O)N(Cc2ccc(OC(F)(F)F)cc2)[C@H]1c1ccc(CO)cc1` the value was 0.0558; for `CC(C)(C)OC(=O)CC[C@]1(C(=O)NCCN2CCOCC2)N=C(c2ccc(OCCCO)cc2)O[C@H]1c1ccccc1`, -1.02. Regarding `CC(C)CNC(=O)[C@@H]1c2ccccc2C(=O)N(Cc2cc(F)cc(C(F)(F)F)c2)[C@H]1c1ccc(CO)cc1`, the composite z-score stood at 0.258. For `C=C(/C(=C/C[C@@H](OC(=O)c1ccncc1)c1ccc(OCCO)cc1)c1cc(C(=O)OC)ccc1OC)C(C)C` the value was -0.0107. For `C=C(CCCC)/C(=C/C[C@@H](OC(=O)c1ccncc1)c1cccc(OCCO)c1)c1cnc2ccccc2c1` the value was 0.895; for `C=CCOC(=O)[C@H]1[C@@H]2C(=O)O[C@@H](c3ccccc3)[C@@H](c3ccccc3)N2[C@@H](c2ccc(OCCOC(=O)[C@H]3C[C@H]4C(=O)N[C@@H](Cc5ccccc5)C(=O)N4[C@H]3c3cccc(OCCO)c3)cc2)[C@]12C(=O)Nc1ccc(I)cc12`, 0.759. For `Cc1ccc(S[C@]2(C(=O)NC3CC3)CC(=O)N(Cc3ccccc3Cl)[C@@H]2c2ccc(CO)cc2I)cc1` the value was 0.122; for `C[C@@H]1ON(c2ccc(C(=O)OC(C)(C)C)cc2)[C@H](c2ccc(Br)cc2)[C@H]1C(=O)N1C(=O)OC[C@H]1Cc1ccccc1`, 1.11.
